# Measurements reported in PubChem BioAssay.
# Values without a mark were called inactive. Activity calls are given as the source filed them.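 How the source made its calls: active means fluorescence slope higher than the sample average by over 3 SD (cut at about -0.22 in these data, passing the limit was not always enough); inactive means the rest.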
# Biological target: Voltage-gated potassium channel subunit beta-2 (Rattus norvegicus) (UniProt P62483)
# Assay: inhibitors of rat Kvbeta2 reductase activity – biochemical, NADPH fluorescence, primary screen (AID 622);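 further: slope of raw intensity against log time taken from 70 to 1610 s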
# Conditions: recombinant KvBeta, 4-cyanobenzaldehyde reduction, at 10 µM, active compounds read high
# Chain of Voltage-gated potassium channel subunit beta-2 (Rattus norvegicus) (P62483 whole entry, looked up): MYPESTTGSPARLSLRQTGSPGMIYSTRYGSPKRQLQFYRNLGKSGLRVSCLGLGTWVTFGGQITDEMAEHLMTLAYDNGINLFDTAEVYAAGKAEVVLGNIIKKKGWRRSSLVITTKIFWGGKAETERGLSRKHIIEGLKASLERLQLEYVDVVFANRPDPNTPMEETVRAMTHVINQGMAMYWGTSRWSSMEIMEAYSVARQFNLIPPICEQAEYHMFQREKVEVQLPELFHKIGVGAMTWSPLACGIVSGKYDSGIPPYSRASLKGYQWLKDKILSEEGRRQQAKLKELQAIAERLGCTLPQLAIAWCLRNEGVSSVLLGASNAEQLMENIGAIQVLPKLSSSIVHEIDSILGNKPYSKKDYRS
row,SMILES,fluorescence slope
1,CCOC(=O)c1c(-c2cccs2)csc1NC(=O)CCCC(=O)O,-0.427
2,Fc1ccc(-c2cnc[nH]2)cc1,-0.513
3,CCOC(=O)c1[nH]c2ccc(Br)cc2c1NC(=O)CNC,-0.518
4,COc1ccc(C2(CN(C(C)=O)C(C)=O)CCCC2)cc1OC,-0.504
5,COc1ccccc1C1C(C#N)=C(N)Oc2cc(C)n(Cc3ccccn3)c(=O)c21 (centres undefined),-0.453
6,Cc1ccc(C(=O)/C=C/Nc2cccc(O)c2)cc1,-0.467
7,O=C(C1CC1(c1ccccc1)c1ccccc1)N1CCOCC1 (centres undefined),-0.416
8,COC(=O)CNC(=O)c1c(C)cc(=O)oc1C,-0.336
9,COc1ccc(CCn2c(=N)c(C(=O)NCc3ccco3)cc3c(=O)n4ccccc4nc32)cc1,-0.516
10,Nc1nc(NC(=O)c2cccs2)nn1-c1ccccc1,-0.486
11,Cc1c(O)c(CN2CCCC(C)C2)cc2c3c(c(=O)oc12)CCC3 (centres undefined),-0.0135
12,COc1ccc(CCn2c(=N)c(C#N)cc3c(=O)n4ccccc4nc32)cc1,-0.447
13,Cn1c(SCC(=O)N2CCOCC2)nnc1-c1cccc(NC(=O)c2ccccc2F)c1,-0.578
14,O=C(NC1CCS(=O)(=O)C1)c1c(NC(=O)C2COc3ccccc3O2)sc2c1CCCC2 (centres undefined),-0.42
15,COC(=O)C(NC(C)=O)(Nc1nc2ccc(S(C)(=O)=O)cc2s1)C(F)(F)F (centres undefined),-0.51
16,COc1ccc2c(c1)C1(C)CC(C)(C)N2C(=O)N1c1ccccc1 (centres undefined),-0.461
17,CCCCCn1c2nc3ccccc3nc2c2c(=O)n(CC(C)C)cnc21,-0.429
18,Nc1nnnn1/N=C/c1ccccn1,-0.513
19,Cc1nnc2n(-c3ccccc3)c(=O)c3c4c(sc3n12)CCCC4,-0.468
20,CCc1nc2sc3c(c2c(=O)o1)CCCC3,-0.413

row,SMILES,fluorescence slope
1,CCOC(=O)CNC(=O)Nc1ccccc1C(=O)OC,-0.507
2,COc1ccc(C(=O)NCCCCCC(=O)O)cc1OC,-0.427
3,CCOC(=O)C1=C(CSc2nc(C)cc(C)c2C#N)OC(N)=C(C#N)C1c1cccs1 (centres undefined),-0.493
4,COc1cc(NC(=O)NC(C)(C(F)(F)F)C(F)(F)F)cc(OC)c1OC,-0.48
5,COC(=O)C(NC(C)=O)(Nc1ccccn1)C(F)(F)F (centres undefined),-0.44
6,CC1(C)CNC(=O)c2sc(N3CCOCC3)nc2C1,-0.39
7,CCOC(=O)c1ccc(CC2S/C(=C(\C#N)C(C)=O)NC2=O)cc1 (centres undefined),-0.384
8,CC(=Nc1cccc(O)c1)c1sc2ccccc2c1O,-0.303
9,COc1cccc(N2C(=O)C(O)=C(C(C)=O)C2c2ccc(OC)c(OC)c2)c1 (centres undefined),-0.453
10,O=S(=O)(c1ccc2ccccc2c1)N(CC(O)CN1CCOCC1)c1ccccc1 (centres undefined),-0.344
11,Cc1c(O)c(CN2CCCCC2)cc2c3c(c(=O)oc12)CCC3,-0.00734
12,O=S(=O)(NCc1cccnc1)c1cccc2nsnc12,-0.482
13,Cc1cc(O)c(C(C)C)cc1N=C1CSC(=O)N1,-0.483
14,Cc1nc2sc(C#N)c(N)c2c2c1CCCC2,-0.0248 (active)
15,N#C/C(C(=O)N1CCOCC1)=C1/SC(Cc2ccccc2)C(=O)N1c1ccccc1 (centres undefined),-0.431
16,CN(CC(O)COc1ccc(OCC(O)CN(C)C2CCCCC2)cc1)C1CCCCC1 (centres undefined),-0.384
17,Cn1c(=O)[nH]c(=O)c2c1nc(N(CCO)Cc1ccccc1)n2Cc1ccccc1Cl,-0.438
18,Cc1nn(-c2ccccc2)c2c1C(=O)NC(=O)C(C)(C)C2,-0.52
19,Cc1ccc(-n2ncc3c(N4CCN(c5ccccc5)CC4)ncnc32)c(C)c1,-0.379
